For 62 molecules, largest response in the series, negative = inhibition and Potency results are on record in PubChem BioAssay AID1490 (National Center for Advancing Translational Sciences (NCATS), 2009).

The whole screen tested about 310,000 compounds, of which about 11,000 (3.5%) were called active. About 4% were inconclusive and are not listed. This excerpt belongs to a sample that is enriched for actives. Unmarked numbers belong to inactive results. Calls follow the shape of the dose curve; as a rule, active = well fitted inhibition curve with a large enough effect; inconclusive = small, poorly fitted or top-dose-only effect, or another doubt; inactive = no such curve, though single readings can be large or run the other way.
Potency is read from the fitted curve at half-maximal effect.

The experiment addresses 4'-phosphopantetheinyl transferase ffp (Bacillus subtilis) (UniProt Q9F4F7). Briefly: qHTS Assay for Inhibitors of Bacillus subtilis Sfp phosphopantetheinyl transferase (PPTase).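 Also: the enzyme is Sfp with the accession as filed and its product quenches rhodamine fluorescence.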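 As to largest response in the series, negative = inhibition: 0% = enzyme reaction without inhibitor and -100% = no enzyme wells.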 The settings on record: Biochemical Sfp PPTase activity. The text has this: Assay Submitter: Michael Burkart, University of California, San Diego
Screening Center PI: Austin, C.P.
Screening Center: NIH Chemical Genomics Center [NCGC]
The covalent attachment of a phosphopantetheinyl (4'-PP) arm to a variety of synthases and other proteins is a key posttranslational protein modification. The 4'-PP is installed on the proteins post-translationally from coenzyme A (CoA) on a conserved serine residue by action of phosphopantetheinyl transferase (PPTase) enzymes. Phosphopantetheinylation is essential for synthase activity, and removal of the PPTase gene precludes natural product synthesis in microorganisms, or in the case of fatty acid biosynthesis, renders the organism unviable. PPTase enzymes belong to a distinct structural superfamily. Within bacteria, these enzymes are grouped into two classes based upon primary structure, the AcpS-Type and Sfp-Type PPTases.
Sfp-type PPTases, corresponding to an activator of surfactin production in Bacillus subtilis, are responsible for modifying type I polyketide and nonribosomal peptide synthases of prokaryotes. Sfp-type PPTases are responsible for the activation of a variety of pathogen-associated virulence factors. Among these compounds are toxins such as mycolactone from Mycobacterium ulcerans, siderophores such as vibriobactin from Vibrio cholerae or mycobactin from Mycobacterium tuberculosis, as well as the mycolic acids which form the waxy cell wall of Mycobacteria. The biosyntheses of these natural products are considered attractive targets for drug design.
In search of small molecule Sfp-PPTase inhibitors, a fluorescence quenching assay was developed for detection of Bacillus subtilis Sfp-PPTase enzymatic activity in a miniaturized high-throughput format. The consensus ybbr acceptor peptide […] was N-terminally labeled with Black Hole Quencher-2 (BHQ-2) and used in combination with rhodamine-labeled coenzyme A as a co-substrate.
Inhibition of Sfp-PPTase was detected by recording the fluorescence intensity change over a 30-minute reaction period at a 525 nm excitation and 598 nm emission. Reagents were supplied by Michael Burkart and Timothy Foley, University of California at San Diego.
This BioAssay deposition is for validation of the developed Sfp-PPtase assay.
Assay Buffer: 50 mM Hepes-Na pH 7.6, 10 mM MgCl2, 0.01% Nonidet P-40, and 0.01% BSA.
3 uL of Sfp-PPTase enzyme (final concentration 15 nM) and 1 uL of substrate mixture (final concentration for rhodamine-CoA and BHQ-2-YbbR 5 uM and 12.5 uM, respectively) dispensed in columns 1, 2, 5 - 48. Columns 1 and 2 used to generate neutral control (uninhibited reaction)
Three uL of reagents, consisting of buffer (in columns 3 and 4 as negative control) and Sfp-PPTase (in columns 1, 2, 5 - 48) were dispensed into 1,536-well Greiner black solid bottom plate. Compounds (23 nL) were transferred via Kalypsys pintool equipped with 1,536-pin array. The plate was incubated for 15 min at room temperature, followed by the addition of 1 uL substrate to start the reaction. The plate was then centrifuged at 1000 rpm for 15 seconds, and the fluorescence intensity recorded on a ViewLux High-throughput CCD imager (Perkin-Elmer) using standard BODIPY optics (525 nm excitation and 598 nm emission). The plate was then incubated for 30 minutes, and a second read on the ViewLux was performed. The fluorescence intensity difference over the 30-minute period was used to calculate the respective reaction rate for each well.
`CCCN1CCC(=O)N(C(CSc2ccc(OC)cc2)Cc2ccccc2)CC1` (configuration not stated): the largest response in the series, negative = inhibition was -7.33%.

As for `CCC(C)C(NC(=O)C1CCC(=O)N1C(=O)OCc1ccccc1)C(=O)NC(C(=O)N1CCCC1C(N)=O)C(C)CC` (configuration not stated), the largest response in the series, negative = inhibition is 18.8%.

Regarding `CN(Cc1ccccc1)C(=O)CSc1nc2ccccc2[nH]1`, the largest response in the series, negative = inhibition was 9.63%.

As for `COC(=O)c1ccc(CN2C(=O)NC(c3ccccc3)(c3ccccc3)C2=O)o1`, the largest response in the series, negative = inhibition was 23.7%.

As for `O=C(O)C1CCN(c2ccc([N+](=O)[O-])cc2[N+](=O)[O-])CC1`, the largest response in the series, negative = inhibition is 13.6%.

For the molecule `Nn1cnnc1N/N=C/c1cc([N+](=O)[O-])c(Cl)cc1Cl`, the Potency was 50.1 µM (active).

As to `Cc1ccc(C)c(NC(CC(=O)c2ccccc2)C(=O)OCC(=O)c2cccs2)c1` (configuration not stated), the Potency is 39.8 µM (active).

Turning to `CCC(c1nnnn1C1CCCC1)N1CCN(C(=O)c2ccco2)CC1` (configuration not stated), the largest response in the series, negative = inhibition is 6.92%.

Consider `Cc1ccccc1-c1nc(CS(=O)(=O)CC(=O)NC(C)c2ccccc2)c(C)o1` (configuration not stated), for which the largest response in the series, negative = inhibition is 1.96%.

Turning to `Cc1ccc(OCc2n[nH]c(=S)n2-c2ccccc2)cc1`, the largest response in the series, negative = inhibition is 5.12%.

For the molecule `CC(C)(C)c1nnc(NC(=O)C2c3ccccc3Oc3ccccc32)s1`, the Potency is 2.82 µM (active).

With `COc1cc(S(=O)(=O)Nc2ncn[nH]2)ccc1Cl`, the largest response in the series, negative = inhibition was -14.8%.

Turning to `COc1ccc2oc(C(=O)NCC(Cc3ccccc3)N(C)C)c(C)c2c1` (configuration not stated), the largest response in the series, negative = inhibition is -0.769%.

In the case of `Cn1c(CC(=O)Nc2ccc(F)cc2)nnc1SCC(=O)NC1CCCCC1`, the largest response in the series, negative = inhibition is 16%.

`CC(C)c1nnc(NC(=O)CCC(=O)N2CCN(c3cccc(Cl)c3)CC2)s1`: the largest response in the series, negative = inhibition was 0.428%.

As to `Cc1ccc(C(=O)Oc2ccc(C(=S)N3CCOCC3)cc2)cc1`, the largest response in the series, negative = inhibition was -21.7%.

`COc1ccc(/C=C2\SC(=S)N(CCC(=O)Nc3cccc(C(=O)O)c3)C2=O)cc1OC`: the largest response in the series, negative = inhibition is -8.44%.

Consider `CCc1ccccc1NC(=O)CSc1nnc([C@@H](NC(=O)OC(C)(C)C)C(C)C)o1`, for which the largest response in the series, negative = inhibition is 0.218%.

On to `Cc1ccc(-c2nn(-c3ccccc3)cc2/C=C/C(=O)Nc2cccc(S(N)(=O)=O)c2)cc1`, for which the largest response in the series, negative = inhibition is 12.2%.

For the molecule `COc1ccc(NC(=O)CSc2nnc(-c3cccs3)n2Cc2ccco2)cc1OC`, the Potency was 22.4 µM (active).

For `O=C(Cn1nc(C(=O)O)c2ccccc2c1=O)Nc1ccc(F)cc1`, the largest response in the series, negative = inhibition is 1.99%.

For the molecule `Cc1cccc(N2C(=O)c3ccc(C(=O)Nc4cccc(C(=O)O)c4)cc3C2=O)c1`, the largest response in the series, negative = inhibition is 8.86%.

Take `Cc1cccc(C(=O)Nc2ccc(Oc3cnccn3)cc2)c1`: the largest response in the series, negative = inhibition was 11%.

Take `O=C1c2cccc3cc(Br)cc(c23)C(=O)N1Nc1ccccc1`: the largest response in the series, negative = inhibition is 9.09%.

In the case of `Cc1cccc(C(=O)NNC(=O)c2cccc([N+](=O)[O-])c2)c1`, the largest response in the series, negative = inhibition was 12.7%.

`COC(=O)C(C)Oc1ccc2c(c1)O/C(=C\c1cccc(Br)c1)C2=O` (configuration not stated): the largest response in the series, negative = inhibition is -9.46%.

Consider `CCOC(=O)C1(Cc2ccccc2C)CCCN(C(=O)c2ccc(COC)o2)C1` (configuration not stated), for which the largest response in the series, negative = inhibition was -22.7%.

In the case of `CC1CCN(C(=S)c2cccc([N+](=O)[O-])c2)CC1`, the Potency was 44.7 µM (active).

For `FCOC(C(F)(F)F)C(F)(F)F`, the largest response in the series, negative = inhibition is 11.5%.

`CCC(C)(C)NC(=O)C(c1ccc(OC)cc1)N(C(=O)CCC(=O)Nc1cc(C)on1)c1ccc(OC)cc1OC` (configuration not stated): the largest response in the series, negative = inhibition is 11.3%.

As for `CCCSc1nc2sc3c(c2c(=O)n1-c1ccc(OC)cc1)CCN(C)C3`, the largest response in the series, negative = inhibition is -7.59%.

With `O=C(c1ccc(Cn2cc([N+](=O)[O-])cn2)o1)N1CCCC1`, the largest response in the series, negative = inhibition was 5.1%.

For `Cc1ccc(S(=O)(=O)NNC(=O)/C=C/c2cccc(F)c2)cc1`, the largest response in the series, negative = inhibition is 9.18%.

In the case of `CNC(=O)[C@]1(C(F)(F)F)C[C@H](CCc2ccccc2)CCCO1`, the largest response in the series, negative = inhibition was -10.7%.

Turning to `c1ccc(Cc2nn3c(Cn4cnc5ccccc54)nnc3s2)cc1`, the largest response in the series, negative = inhibition is -63.8%.

Take `CCOC(=O)Cc1csc(NC(=O)CSc2nnc(-c3cccnc3)n2Cc2ccco2)n1`: the largest response in the series, negative = inhibition was -19.3%.

For `O=C(O)c1cc([N+](=O)[O-])c(Nc2cccc3ccccc23)c([N+](=O)[O-])c1`, the largest response in the series, negative = inhibition is -7.55%.

For the molecule `CCCCN(C)CCNC(=O)C1CCCN(S(=O)(=O)c2cccc3nsnc23)C1` (configuration not stated), the largest response in the series, negative = inhibition was 11.4%.

`CCCCC[C@H]1CN(C2CCCCC2)C(=O)[C@@H]1CC(=O)NCc1ccc(OC)cc1`: the largest response in the series, negative = inhibition was -4.46%.

Take `COc1cc(NS(=O)(=O)c2ccc(NC(=S)NC(=O)c3ccc(Br)cc3)cc2)ncn1`: the largest response in the series, negative = inhibition is 1.72%.

In the case of `Cc1nn2c(=O)cc(COC(=O)c3ccc(NC(=O)C(C)(C)C)cc3)nc2s1`, the largest response in the series, negative = inhibition was 18.9%.

On to `Cc1cc2[nH]ncc2cc1NC(=S)NC(=O)c1ccccc1`, for which the largest response in the series, negative = inhibition is 1.08%.

Turning to `CC(=O)c1ccc(NC(=O)c2cc(-c3cccs3)on2)cc1`, the largest response in the series, negative = inhibition is 1.32%.

Consider `CCOC(=O)c1ccccc1N1C(=O)C2Sc3[nH]c(=O)sc3C(/C=C/c3ccccc3)C2C1=O` (configuration not stated), for which the Potency is 12.6 µM (active).

In the case of `COc1ccc(-c2csc(Cc3nc(O)cs3)n2)cc1`, the largest response in the series, negative = inhibition is -23.9%.

Turning to `Cc1ccc(OCC(=O)Nc2ccccc2C(=O)NC2CC2)cc1C`, the largest response in the series, negative = inhibition was -9.75%.

As for `Oc1cc(O)c2c(c1)OC(c1ccc(O)c(O)c1)C(O)C2` (configuration not stated), the Potency was 44.7 µM (active).

As to `Fc1cccc(Cl)c1CSc1ccc(-c2ccco2)nn1`, the Potency was 39.8 µM (active).

Take `COc1cc(CN2CCN(Cc3ccc(C)cc3)CC2)c([N+](=O)[O-])cc1OC`: the Potency is 56.2 µM (active).

Regarding `CCOC(=O)c1cnc(SCC(=O)NCc2ccco2)nc1N`, the largest response in the series, negative = inhibition is -17.3%.

As for `O=S(=O)(c1cc(Cl)ccc1Cl)N1CCN(Cc2ccco2)CC1`, the largest response in the series, negative = inhibition is 22.5%.

Turning to `CCOc1ccc2[nH]c(=O)c(C(c3nnnn3CCOC)N3CCOCC3)cc2c1` (configuration not stated), the largest response in the series, negative = inhibition is 17.1%.

For the molecule `OC(CNC1CCCC1)COc1ccc(F)cc1` (configuration not stated), the largest response in the series, negative = inhibition was 1.37%.

For `Cc1ccc(OCCCn2c(=O)oc3ccccc32)cc1`, the largest response in the series, negative = inhibition is -10.3%.

For `O=C(CC1Nc2ccccc2NC1=O)Nc1ccccc1NC(=O)CC1Nc2ccccc2NC1=O` (configuration not stated), the largest response in the series, negative = inhibition is -13.5%.

As to `O=C(N/N=C/c1cc(Cl)cc([N+](=O)[O-])c1O)C(O)(c1ccccc1)c1ccccc1`, the largest response in the series, negative = inhibition was -0.479%.

For the molecule `Fc1ccccc1COc1ccccc1CNCc1ccncc1`, the largest response in the series, negative = inhibition was -8.76%.

In the case of `CCCCCCC(=O)N(O)C1CC(=O)N(c2ccccc2)C1=O` (configuration not stated), the Potency was 7.08 µM (active).

As for `COc1c2c(cc3occ(-c4ccc5c(c4)OCO5)c(=O)c13)OC(C)(C)C=C2`, the Potency was 39.8 µM (active).

Consider `COc1ccc(NC(=S)Nc2ccc(S(N)(=O)=O)cc2)c(C)c1`, for which the Potency is 50.1 µM (active).

For `CCOC(=O)C1=C(C)Nc2sc(C(=O)c3ccc(Br)cc3)c(N)c2C1c1ccc(C(=O)OC)cc1` (configuration not stated), the largest response in the series, negative = inhibition is 15.8%.

For the molecule `CCCCOc1ccc(-c2ncc(C(=O)OCC)c(N)n2)cc1`, the largest response in the series, negative = inhibition is 3.34%.
